According to article PMC11062922 (Nature Chemical Biology, 2023):
Where two headings read alike, the source gives them in different places.

How the values were obtained:
PRKD2 = conditions: read-out: apparent Kd, n = 1
PRKD3 = conditions: read-out: apparent Kd, n = 1

## Lestaurtinib
PRKD2; compound concentrations:100 nM and 1000 nM (sheet 'Lestaurtinib' of Supplementary Table 1),run:Lestaurtinib_02741_R1,Plate:MR023
  potency estimated from few doses: 38.5 nM
PRKD2; compound concentrations:100 nM and 1000 nM (sheet 'Lestaurtinib' of Supplementary Table 1),run:Lestaurtinib_02748_R1,Plate:MR024
  potency estimated from few doses: 45.6 nM
PRKD2; compound concentrations:100 nM and 1000 nM (sheet 'Lestaurtinib' of Supplementary Table 1),run:Lestaurtinib_02748_R2,Plate:MR024
  potency estimated from few doses: 48.1 nM
PRKD2; compound concentrations:100 nM and 1000 nM (sheet 'Lestaurtinib' of Supplementary Table 1),run:Lestaurtinib_02748_R3,Plate:MR024
  potency estimated from few doses: 45.9 nM
PRKD2; compound concentrations:100 nM and 1000 nM (sheet 'Lestaurtinib' of Supplementary Table 1),run:Lestaurtinib_02752_R1,Plate:MR025
  potency estimated from few doses: 59.6 nM
PRKD2; compound concentrations:100 nM and 1000 nM (sheet 'Lestaurtinib' of Supplementary Table 1),run:Lestaurtinib_02752_R2,Plate:MR025
  potency estimated from few doses: 58 nM
PRKD2; compound concentrations:100 nM and 1000 nM (sheet 'Lestaurtinib' of Supplementary Table 1),run:Lestaurtinib_02752_R3,Plate:MR025
  potency estimated from few doses: 35.6 nM
PRKD2; compound concentrations:100 nM and 1000 nM (sheet 'Lestaurtinib' of Supplementary Table 1),run:Lestaurtinib_02765_R1,Plate:MR026
  potency estimated from few doses: 39.1 nM
PRKD2; compound concentrations:100 nM and 1000 nM (sheet 'Lestaurtinib' of Supplementary Table 1),run:Lestaurtinib_02765_R2,Plate:MR026
  potency estimated from few doses: 69.2 nM
PRKD2; compound concentrations:100 nM and 1000 nM (sheet 'Lestaurtinib' of Supplementary Table 1),run:Lestaurtinib_02765_R3,Plate:MR026
  potency estimated from few doses: 67.9 nM
PRKD2; compound concentrations:100 nM and 1000 nM (sheet 'Lestaurtinib' of Supplementary Table 1),run:Lestaurtinib_02766_R1,Plate:MR027
  potency estimated from few doses: 45.5 nM
PRKD2; compound concentrations:100 nM and 1000 nM (sheet 'Lestaurtinib' of Supplementary Table 1),run:Lestaurtinib_02766_R2,Plate:MR027
  potency estimated from few doses: 40.9 nM
PRKD2; compound concentrations:100 nM and 1000 nM (sheet 'Lestaurtinib' of Supplementary Table 1),run:Lestaurtinib_02768_R2,Plate:MR028
  potency estimated from few doses: 44 nM
PRKD2; compound concentrations:100 nM and 1000 nM (sheet 'Lestaurtinib' of Supplementary Table 1),run:Lestaurtinib_02768_R3,Plate:MR028
  potency estimated from few doses: 41.6 nM
PRKD2; compound concentrations:100 nM and 1000 nM (sheet 'Lestaurtinib' of Supplementary Table 1),run:Lestaurtinib_02795_R1,Plate:MR022
  potency estimated from few doses: 45 nM
PRKD2; compound concentrations:100 nM and 1000 nM (sheet 'Lestaurtinib' of Supplementary Table 1),run:Lestaurtinib_02795_R2,Plate:MR022
  potency estimated from few doses: 37.3 nM
PRKD2; compound concentrations:100 nM and 1000 nM (sheet 'Lestaurtinib' of Supplementary Table 1),run:Lestaurtinib_02802_R2,Plate:MR029
  potency estimated from few doses: 43.6 nM
PRKD2; compound concentrations:100 nM and 1000 nM (sheet 'Lestaurtinib' of Supplementary Table 1),run:Lestaurtinib_02802_R3,Plate:MR029
  potency estimated from few doses: 32.9 nM
PRKD2; compound concentrations:100 nM and 1000 nM (sheet 'Lestaurtinib' of Supplementary Table 1),run:Lestaurtinib_02896_R1,Plate:MR030
  potency estimated from few doses: 43 nM
PRKD2; compound concentrations:100 nM and 1000 nM (sheet 'Lestaurtinib' of Supplementary Table 1),run:Lestaurtinib_02896_R2,Plate:MR030
  potency estimated from few doses: 50.1 nM
PRKD2; compound concentrations:100 nM and 1000 nM (sheet 'Lestaurtinib' of Supplementary Table 1),run:Lestaurtinib_02896_R3,Plate:MR030
  potency estimated from few doses: 40.6 nM
PRKD2; compound concentrations:100 nM and 1000 nM (sheet 'Lestaurtinib' of Supplementary Table 1),run:Lestaurtinib_03172_R1,Plate:MR031
  potency estimated from few doses: 29.7 nM
PRKD2; compound concentrations:100 nM and 1000 nM (sheet 'Lestaurtinib' of Supplementary Table 1),run:Lestaurtinib_03172_R2,Plate:MR031
  potency estimated from few doses: 36 nM
PRKD2; compound concentrations:100 nM and 1000 nM (sheet 'Lestaurtinib' of Supplementary Table 1),run:Lestaurtinib_03172_R3,Plate:MR031
  potency estimated from few doses: 44.1 nM
PRKD2; compound concentrations:100 nM and 1000 nM (sheet 'Lestaurtinib' of Supplementary Table 1),run:Lestaurtinib_03252_R1,Plate:MR032
  potency estimated from few doses: 27.4 nM
PRKD2; compound concentrations:100 nM and 1000 nM (sheet 'Lestaurtinib' of Supplementary Table 1),run:Lestaurtinib_03252_R2,Plate:MR032
  potency estimated from few doses: 32.1 nM
PRKD2; compound concentrations:100 nM and 1000 nM (sheet 'Lestaurtinib' of Supplementary Table 1),run:Lestaurtinib_03260_R1,Plate:MR033
  potency estimated from few doses: 52.3 nM
PRKD3; compound concentrations:100 nM and 1000 nM (sheet 'Lestaurtinib' of Supplementary Table 1),run:Lestaurtinib_02339_R1,Plate:MR001
  potency estimated from few doses: 98.8 nM
PRKD3; compound concentrations:100 nM and 1000 nM (sheet 'Lestaurtinib' of Supplementary Table 1),run:Lestaurtinib_02339_R2,Plate:MR001
  potency estimated from few doses: 98.8 nM
PRKD3; compound concentrations:100 nM and 1000 nM (sheet 'Lestaurtinib' of Supplementary Table 1),run:Lestaurtinib_02364_R1,Plate:MR002
  potency estimated from few doses: 97.6 nM
PRKD3; compound concentrations:100 nM and 1000 nM (sheet 'Lestaurtinib' of Supplementary Table 1),run:Lestaurtinib_02364_R3,Plate:MR002
  potency estimated from few doses: 93.5 nM
PRKD3; compound concentrations:100 nM and 1000 nM (sheet 'Lestaurtinib' of Supplementary Table 1),run:Lestaurtinib_02367_R1,Plate:MR003
  potency estimated from few doses: 45.3 nM
PRKD3; compound concentrations:100 nM and 1000 nM (sheet 'Lestaurtinib' of Supplementary Table 1),run:Lestaurtinib_02367_R2,Plate:MR003
  potency estimated from few doses: 62.3 nM
PRKD3; compound concentrations:100 nM and 1000 nM (sheet 'Lestaurtinib' of Supplementary Table 1),run:Lestaurtinib_02367_R3,Plate:MR003
  potency estimated from few doses: 63.6 nM
PRKD3; compound concentrations:100 nM and 1000 nM (sheet 'Lestaurtinib' of Supplementary Table 1),run:Lestaurtinib_02381_R2,Plate:MR004
  potency estimated from few doses: 59.1 nM
PRKD3; compound concentrations:100 nM and 1000 nM (sheet 'Lestaurtinib' of Supplementary Table 1),run:Lestaurtinib_02407_R1,Plate:MR005
  potency estimated from few doses: 98 nM
PRKD3; compound concentrations:100 nM and 1000 nM (sheet 'Lestaurtinib' of Supplementary Table 1),run:Lestaurtinib_02407_R2,Plate:MR005
  potency estimated from few doses: 51.7 nM
PRKD3; compound concentrations:100 nM and 1000 nM (sheet 'Lestaurtinib' of Supplementary Table 1),run:Lestaurtinib_02422_R1,Plate:MR006
  potency estimated from few doses: 76.7 nM
PRKD3; compound concentrations:100 nM and 1000 nM (sheet 'Lestaurtinib' of Supplementary Table 1),run:Lestaurtinib_02422_R2,Plate:MR006
  potency estimated from few doses: 42 nM
PRKD3; compound concentrations:100 nM and 1000 nM (sheet 'Lestaurtinib' of Supplementary Table 1),run:Lestaurtinib_02422_R3,Plate:MR006
  potency estimated from few doses: 81.8 nM
PRKD3; compound concentrations:100 nM and 1000 nM (sheet 'Lestaurtinib' of Supplementary Table 1),run:Lestaurtinib_02437_R1,Plate:MR007
  potency estimated from few doses: 84 nM
PRKD3; compound concentrations:100 nM and 1000 nM (sheet 'Lestaurtinib' of Supplementary Table 1),run:Lestaurtinib_02437_R3,Plate:MR007
  potency estimated from few doses: 5.38 nM
